Screening data (PubChem)
This is a sample that favours compounds with a hit; in the whole collection about 32% have one here.
CYP2C9 act: CYP2C9 (human) activation | P11712 | recombinant CYP2C9, luciferin-H conversion, luminescence; hits give high values; factor 1 = untreated enzyme, 0 = blocked | activation factor at 5 µM | hit rate 1.4% among 96,000;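 active = activation factor of 2 or more for CYP2C9 at a 5 µM dose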;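 note: 0 = sulfaphenazole-blocked wells and 1 = vehicle-only wells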
CYP2C9 inhib: blocks human cytochrome P450 2C9; P11712; hit rate 20% among 96,000; inhibition, % at 5 µM; CYP2C9 Supersomes, luciferin-H conversion, luminescence;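 active = blocking of liver enzyme CYP2C9 beyond about 50% at 5 µM, limit read from the data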
PostGolgi yeast: growth inhibition of a yeast mutant, post-Golgi transport screen; post-Golgi transport phenotypic cell assay; inhibition, % at 10 µM; hit rate 0.9% among 98,000; AID 739;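 note: yeast cells grown in 1536-well plates; yeast grown about 18 h at 30C before absorbance read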
PostGolgi ctrl: growth of the yeast control strain, post-Golgi counter-screen; efflux-deficient yeast background strain, growth absorbance A615, 16 h; inhibition, % at 10 µM; hit rate 5% among 98,000; AID 738
CYP2C19 activ: cytochrome P450 2C19 (human) activation. P33261. recombinant CYP2C19, luciferin-H EGE luminescence; hits give high values; 0 = fully inhibited enzyme, 1 = untreated enzyme. activation factor at 5 µM. 96,000 tested, under 10 active. AID 1025;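 active = activation factor of at least 2 at 5 µM in the primary screen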;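 note: 0 = wells with 2.5 mM tranylcypromine and 1 = vehicle-only wells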
Target sequence (P33261 whole entry, looked up): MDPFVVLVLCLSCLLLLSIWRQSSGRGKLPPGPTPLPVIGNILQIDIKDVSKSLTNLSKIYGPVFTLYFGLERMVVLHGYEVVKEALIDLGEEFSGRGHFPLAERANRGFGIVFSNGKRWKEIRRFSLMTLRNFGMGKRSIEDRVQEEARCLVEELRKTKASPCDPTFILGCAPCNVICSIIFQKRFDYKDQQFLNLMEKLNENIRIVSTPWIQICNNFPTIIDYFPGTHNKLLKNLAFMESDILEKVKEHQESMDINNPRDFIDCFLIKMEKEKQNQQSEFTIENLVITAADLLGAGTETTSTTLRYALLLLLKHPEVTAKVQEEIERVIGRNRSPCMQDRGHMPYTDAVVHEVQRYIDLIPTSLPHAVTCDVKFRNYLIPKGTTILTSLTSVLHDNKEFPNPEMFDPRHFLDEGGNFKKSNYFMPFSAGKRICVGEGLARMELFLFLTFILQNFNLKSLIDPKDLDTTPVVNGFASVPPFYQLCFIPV
CYP2C19 inh: blocks human cytochrome P450 2C19 | CYP2C19 Supersomes, luciferin-H EGE luminescence, 30 min | inhibition, % at 5 µM | hit rate 21% among 96,000 | AID 778;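 active = CYP2C19 inhibition above a set limit at 5 µM in the primary screen, cut at about 50% in these data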;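 note: plate controls were negative control wells for no effect and 2.5 mM tranylcypromine positive control for full effect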
The depositor's hits bear a star. Cut-off read from the data, not from the text of the source, unless noted: active = inhibition above about 30%; inactive = the rest.

Results for C=CCn1c(N)c(C(=O)Nc2ccccc2OC)sc1=S ?
CYP2C9 act: 0.2; CYP2C9 inhib: 85*; PostGolgi yeast: 5; PostGolgi ctrl: 22; CYP2C19 activ: 0.2; CYP2C19 inh: 78*

How did CCOC(=O)c1cnc(Nc2nc3ccccc3o2)nc1CN1CCN(C)CC1 do in these assays?
CYP2C9 act: 1; CYP2C9 inhib: -5; PostGolgi yeast: 16; PostGolgi ctrl: 16; CYP2C19 activ: 1; CYP2C19 inh: 4

Results for CCC(=O)NC(c1ccc([N+](=O)[O-])cc1)c1c(O)ccc2ccccc12 (configuration not stated) ?
CYP2C9 act: 0.5; CYP2C9 inhib: 54*; PostGolgi yeast: -10; PostGolgi ctrl: 3; CYP2C19 activ: 0.1; CYP2C19 inh: 94*

How did Cn1c(SCC(=O)N2CCCc3ccccc32)nnc1-c1ccco1 do in these assays?
CYP2C9 act: 1; CYP2C9 inhib: -5; PostGolgi yeast: 6; PostGolgi ctrl: 4; CYP2C19 activ: 1.1; CYP2C19 inh: -6

How did COc1ccc(C)cc1NS(=O)(=O)c1cccc2nonc12 do in these assays?
CYP2C9 act: 0.9; CYP2C9 inhib: 15; PostGolgi yeast: 22; PostGolgi ctrl: -1; CYP2C19 activ: 0.1; CYP2C19 inh: 92*

Results for CSc1nc(C)cc(SCCO)n1 ?
CYP2C9 act: 1.2; CYP2C9 inhib: -20; PostGolgi yeast: 3; PostGolgi ctrl: 29; CYP2C19 activ: 0.9; CYP2C19 inh: 5

What do the screens show for `CCOc1c(Cl)cc(CNC(C)(C)CC(C)(C)C)cc1OC`?
CYP2C9 act: 1; CYP2C9 inhib: -5; PostGolgi yeast: -6; PostGolgi ctrl: 8; CYP2C19 activ: 0.1; CYP2C19 inh: 91*

How did c1ccc(-c2nnc(-c3ccco3)o2)cc1 do in these assays?
CYP2C9 act: 1.1; CYP2C9 inhib: -15; PostGolgi yeast: -33; PostGolgi ctrl: 7; CYP2C19 activ: 0.5; CYP2C19 inh: 50*

What do the screens show for `O=C(CCn1c(=O)[nH]c2ccsc2c1=O)Nc1ccc(F)c(F)c1`?
CYP2C9 act: 0.4; CYP2C9 inhib: 55*; PostGolgi yeast: 4; PostGolgi ctrl: 5; CYP2C19 activ: 0.6; CYP2C19 inh: 38

What do the screens show for `Cc1sc2ncnc(SCC(=O)N3CCC(c4noc5ccc(F)cc45)CC3)c2c1C`?
CYP2C9 act: 0.2; CYP2C9 inhib: 79*; PostGolgi yeast: 83*; PostGolgi ctrl: 91*; CYP2C19 activ: 0.4; CYP2C19 inh: 65*

Results for CCOc1ccccc1COC(=O)c1cccc(-n2cnnn2)c1 ?
CYP2C9 act: 1.8; CYP2C9 inhib: -76; PostGolgi yeast: 19; PostGolgi ctrl: 16; CYP2C19 activ: 0.5; CYP2C19 inh: 46

What do the screens show for `CCOc1ccc(-n2c(SCC(=O)NC(C)CC)nc3n[nH]c(C)c3c2=N)cc1` (configuration not stated)?
CYP2C9 act: 0.9; CYP2C9 inhib: 7; PostGolgi yeast: -2; PostGolgi ctrl: -6; CYP2C19 activ: 0.8; CYP2C19 inh: 23

Results for CN(c1nc(-c2ccccc2)cs1)C1CCS(=O)(=O)C1 (configuration not stated) ?
CYP2C9 act: 0.8; CYP2C9 inhib: 18; PostGolgi yeast: -2; PostGolgi ctrl: 7; CYP2C19 activ: 0.4; CYP2C19 inh: 58*

What do the screens show for `CC(CC(=O)N1CCc2ccccc21)c1ccccc1` (configuration not stated)?
CYP2C9 act: 0.8; CYP2C9 inhib: 16; PostGolgi yeast: -8; PostGolgi ctrl: 12; CYP2C19 activ: 0.1; CYP2C19 inh: 94*

Results for O=C(COc1ccc(F)cc1)Nc1ccc(-n2cnnn2)cc1 ?
CYP2C9 act: 0.8; CYP2C9 inhib: 25; PostGolgi yeast: 4; PostGolgi ctrl: 7; CYP2C19 activ: 0.2; CYP2C19 inh: 76*

Results for CCCn1c(-c2cccs2)nc2ccccc21 ?
CYP2C9 act: 1; CYP2C9 inhib: 3; PostGolgi yeast: 3; PostGolgi ctrl: 12; CYP2C19 activ: 0.7; CYP2C19 inh: 30

What do the screens show for `Cn1c(SCC(=O)N2CCCc3ccccc32)nnc1-c1ccccc1`?
CYP2C9 act: 1; CYP2C9 inhib: 4; PostGolgi yeast: -1; PostGolgi ctrl: 2; CYP2C19 activ: 0.6; CYP2C19 inh: 39

How did CCNc1nc(OC)nc(SCC(N)=O)n1 do in these assays?
CYP2C9 act: 1.2; CYP2C9 inhib: -24; PostGolgi yeast: 23; PostGolgi ctrl: 3; CYP2C19 activ: 1.1; CYP2C19 inh: -10

Results for Brc1ccc(-c2nc(-c3ccccc3)no2)o1 ?
CYP2C9 act: 0.9; CYP2C9 inhib: 10; PostGolgi yeast: 3; PostGolgi ctrl: 0; CYP2C19 activ: 0.9; CYP2C19 inh: 6

Results for O=C(O)c1ccccc1-c1ccccc1C(=O)NCCCO ?
PostGolgi yeast: -4; PostGolgi ctrl: 6

How did O=C(O)c1cc(-c2ccncc2)nc2ccc(F)cc12 do in these assays?
CYP2C9 act: 0.9; CYP2C9 inhib: 10; PostGolgi yeast: -7; PostGolgi ctrl: -3; CYP2C19 activ: 0.9; CYP2C19 inh: 12

How did COC(=O)C(O)(NC(=O)NC(C)=O)C(F)(F)F (configuration not stated) do in these assays?
CYP2C9 act: 1; CYP2C9 inhib: 0; PostGolgi yeast: 1; PostGolgi ctrl: 23; CYP2C19 activ: 1; CYP2C19 inh: 1

Results for Cn1c(=O)c(C(=O)Nc2ccccn2)c(O)c2ccccc21 ?
CYP2C9 act: 1.2; CYP2C9 inhib: -19; PostGolgi yeast: 12; PostGolgi ctrl: 21; CYP2C19 activ: 0.7; CYP2C19 inh: 26

What do the screens show for `COc1ccccc1Nc1nc(-c2sc(NC(=O)c3ccc([N+](=O)[O-])cc3)nc2C)cs1`?
CYP2C9 act: 0.2; CYP2C9 inhib: 78*; PostGolgi yeast: -9; PostGolgi ctrl: -1; CYP2C19 activ: 0.6; CYP2C19 inh: 44

What do the screens show for `Cc1ccc(NC2=C(N3CCOCC3)C(=O)c3ccccc3C2=O)cc1`?
CYP2C9 act: 0.4; CYP2C9 inhib: 57*; PostGolgi yeast: -4; PostGolgi ctrl: 3; CYP2C19 activ: 0.6; CYP2C19 inh: 44

How did Cc1nc2c(C(=O)NCc3ccccc3Cl)c[nH]n2c(=O)c1Cl do in these assays?
CYP2C9 act: 0.1; CYP2C9 inhib: 92*; PostGolgi yeast: 19; PostGolgi ctrl: 0; CYP2C19 activ: 0.7; CYP2C19 inh: 30

What do the screens show for `COc1ccc(NC(=O)C2CC(=O)N(C(C)C)C2)cc1` (configuration not stated)?
CYP2C9 act: 1.1; CYP2C9 inhib: -10; PostGolgi yeast: 0; PostGolgi ctrl: 10; CYP2C19 activ: 1; CYP2C19 inh: -4

Results for Cc1cccn2cc(CCNC(=O)c3ccc(Br)o3)nc12 ?
CYP2C9 act: 0.9; CYP2C9 inhib: 7; PostGolgi yeast: -2; PostGolgi ctrl: 1; CYP2C19 activ: 0.8; CYP2C19 inh: 22
